# Screening results deposited in PubChem by National Center for Advancing Translational Sciences (NCATS).
# KB-3-1 cytotox: KB-3-1 parental cell cytotoxicity. 400,000 tested, 1.4% active. Potency, µM (top dose mostly 46.1 µM), hits mostly cytotoxic. KB-3-1 viability, CellTiter-Glo ATP luminescence, 72 h; further: nearly all actives have a fitted effect of over 60% in size
#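 Viability of parental KB-3-1 cells, measured by CellTiter-Glo luminescence, followed a 72 h incubation at 37 °C with pinned compounds in phenol-red-free DMEM containing 10% FBS.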
# ELG1 DNA repair: inhibitors of ELG1-dependent DNA repair in HEK293T cells; HEK293T ELG1-luciferase reporter, luminescence, 16 h; DNA damage induced by 5-fluorouridine; Potency, µM (top dose mostly 46.1 µM), usual class: inhibitors; 330,000 tested, 2.3% active; further: nearly all actives have a fitted effect of over 55% in size
#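 HEK293T cells expressing luciferase-tagged ELG1 (2,000/well) received 5-Fluorouridine plus compound or DMSO for 16 hr at 37 °C. Luciferase was read by ONE-Glo luminescence after 30 min at room temperature.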
# MCF10A rerep: inducers of DNA re-replication in MCF 10A breast cells; MCF 10A DNA re-replication, Hoechst nuclear intensity, 48 h; Potency, µM (top dose mostly 46.1 µM), most hits filed as activators; 350,000 tested, 2.9% active; further: nearly all actives have a fitted effect of over 50% in size
# KB-V1 MDR tox: kills drug-selected multidrug resistant KB-V1 cells | AID 1347076 | KB-V1 MDR cells viability, CellTiter-Glo, 72 h | 400,000 tested, 3.4% active | Potency, µM (series often up to 46.1 µM), actives largely listed as cytotoxic; further: nearly all actives have a fitted effect of over 60% in size
#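 Compound-treated KB-V1 multidrug-resistant cells, 72 h, 37 degrees C; viability by CellTiter-Glo. Fitted qHTS curves give the values.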
# SW480 rerep: inducers of DNA re-replication in SW480 colon cancer cells. 340,000 tested, 1.8% active. SW480 DNA re-replication, Hoechst DNA content imaging, 48 h. Potency, µM (series often up to 46.1 µM), actives largely listed as activators; further: nearly all actives have a fitted effect of over 55% in size
#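 Compounds, transferred as 23 nL by pin tool, were incubated with cells for 48 hr; DNA content per nucleus was then quantified by Hoechst staining and fluorescence plate imaging.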
# A number is an active result; n = inactive; u = inconclusive; x = no result shown; [ ] = another dose, or the depositor's remark. Most compounds without a hit are left out; they make up all but 8.1% or so of the library. The call rests on the fitted dose curve; in most records, active means well fitted curve in the direction sought with a large enough effect; inconclusive means small, poorly fitted or top-dose-only effect, or another doubt; inactive means no such curve, though single readings can be large; an effect the other way counts as inactive or inconclusive.
SMILES,KB-3-1 cytotox,ELG1 DNA repair,MCF10A rerep,KB-V1 MDR tox,SW480 rerep
CCC(=O)Nc1ccc(C(=O)Cn2ncc(Cl)c(Cl)c2=O)cc1,u,u,3.66µM,u,u
COc1ccccc1NC(=O)Cn1nc(C(F)(F)F)c2c1CCCC2,n,n,n,21µM,n
O=C(CN1CCC(C(O)(c2ccccc2)c2ccccc2)CC1)Nc1ccccc1,n,u,n,u,n
C=C1C[C@H](O[C@@H]2O[C@H](CO)[C@@H](O)[C@H](O)[C@H]2O)[C@@H]2[C@H](OC(=O)[C@H]2C)[C@H]2[C@H](C)[C@H](O)C[C@@H]12,n,n,n,n,n
CCS(=O)(=O)N1CCN(C(C)CCc2ccccc2)CC1 (stereo unspecified),n,n,n,n,n
COc1ccc(CN2CCN(C(=O)CCC(=O)Nc3nnc(C4CCCCC4)s3)CC2)cc1F,n,5.8µM,u,n,n
CCCC(C(=O)Nc1ccc(S(=O)(=O)N2CCOCC2)cc1)c1ccccc1 (stereo unspecified),n,u,u,n,0.23µM
COc1ccc(NCc2nc3ccccc3n2CCOc2ccccc2)cc1,u,u,u,2.3µM,n
COc1ccc(-n2nnnc2S(=O)(=O)CC(=O)N2CCCCC2)cc1,20.6µM,n,7.31µM,u,n
CC[C@@H]1C=C(C(=O)O)[C@H](c2ccc(Cl)c(Cl)c2)N1S(=O)(=O)c1ccc(C)cc1,n,n,n,n,n
O=S(=O)(O)c1ccc(N2N=C(c3ccccc3)CC2c2ccccc2)cc1 (stereo unspecified),n,n,n,n,15µM
CCC(C)(C)C1CCc2c(sc(NC(=O)c3ccccc3C(=O)O)c2C#N)C1 (stereo unspecified),n,u,18µM,u,n
O=C(Nc1ccc2ccccc2c1)c1ccc(Cl)cc1,n,u,n,n,n
CCn1c(Oc2ccc(F)cc2)nc2c1c(=O)n(C)c(=O)n2C,n,8.2µM,n,n,n
CCOc1ccc2nc(NCCNC(=O)CC)c(C#N)cc2c1,n,n,u,u,u
O=C1S/C(=C\c2ccc(O)c([N+](=O)[O-])c2)C(=O)N1c1ccccc1Cl,n,u,1.6µM,n,n
Cc1cccc(N2CCN(C(=O)C3CCN(c4ncnc5c4nc4n5CCCCC4)CC3)CC2C)c1 (stereo unspecified),u,4.1µM,15µM,u,u
CCCOc1ccc(C(=O)C(CN2CCOCC2)c2ccccc2)cc1 (stereo unspecified),u,u,18µM,u,11µM
CCCn1nc(NC(=O)c2cccs2)c2cc3cccc(C)c3nc21,n,u,21µM,n,u
CCOC(=O)c1cc2c(=O)n3ccccc3nc2n(CCOC)c1=NC(=O)c1c(-c2c(F)cccc2Cl)noc1C,u,n,18.4µM,u,u
COc1ccc(NC(=O)CCCNC(=O)c2ccc(Cl)cc2)cc1S(=O)(=O)N1CCCCC1,n,x,n,n,n
Cc1onc(-c2ccccc2)c1C(=O)N/N=C(\N)COc1ccc(Cl)cc1,u,n,n,15µM,n
Cc1c(C)c2cc(Cl)c(OCC(=O)NCCCn3ccnc3)cc2oc1=O,n,n,n,n,n
CCO[C@@H]1OC(C(=O)NCc2nc3ccccc3[nH]2)=C[C@H](c2ccccc2)[C@H]1CCCO,n,u,n,n,u
COc1cccc(Oc2ccc(C(F)(F)F)cc2NC(=O)c2cccc(F)c2)c1,u,n,n,20.6µM,n
SMILES,KB-3-1 cytotox,ELG1 DNA repair,MCF10A rerep,KB-V1 MDR tox,SW480 rerep
COc1ccc(-c2nc(-c3ccccc3)c(-c3ccccc3)[nH]2)cc1Br,n,x,x,n,x
COc1ccc2nc(Cl)cc(Cl)c2c1,n,n,n,n,n
COc1ccc2c(c1OC)C(=O)N1c3ccccc3C(=O)N(Cc3ccco3)C21 (stereo unspecified),n,x,x,u,x
C#CCn1c2ccccc2c2nc3ccccc3nc21,n,n,n,18µM,n
O=C(CCn1cnc(-c2ccccc2)c1-c1ccccc1)N/N=C/c1ccccc1O,u,n,4.61µM,n,9.2µM
CC(C)(C)C(=O)Cn1ncc(N2CCOCC2)c(Cl)c1=O,n,n,n,n,n
CCOC(=O)c1ccc(NC(=O)c2nc[nH]c2C(=O)N[C@@H](Cc2ccccc2)C(=O)OC(C)(C)C)cc1,13µM,23µM,n,n,u
N#Cc1cccc(NC(=O)COc2ccc(-n3ccnc3)cc2)c1,u,13µM,n,n,n
CCCCCCC/C(C)=N/NC(=O)CC(=O)NCCc1ccccc1,n,n,n,n,n
COc1ccc(OC)c2c(/C=C/c3ccc(N(C)C)cc3)ccnc12,n,x,x,n,x
COc1ccc(Cl)cc1C(=O)Nc1ccc([N+](=O)[O-])cc1Cl,n,x,x,n,x
